Inconclusive results are not listed. Active and inactive are the calls of the source. Unless noted, the call rests on the fitted dose curve.
What was measured:
[1] = qHTS assay to identify small molecule agonists of the androgen receptor (AR) signaling pathway in the presence of an antagonist - cell viability counter screen (AID 1259379; active means well fitted curve in the direction sought with a large enough effect in the repeat runs; an effect the other way counts as inactive or inconclusive;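 further: MDA-kb2 human breast cancer cells carrying an MMTV luciferase reporter; series mostly up to about 92 µM; nearly all actives have a fitted effect of over 25% in size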)
Procedure, shortened: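 In MDA-kb2 cells (human breast carcinoma, MMTV-luciferase), compounds at 15 concentrations plus 3.0uM nilutamide; 16 hr, 37C, 0% CO2; CellTiter-Fluor fluorescence read for viability.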

[2] = qHTS assay to identify small molecule antagonists of the estrogen receptor beta (ER-beta) signaling pathway - cell viability counter screen (AID 1259382; active means well fitted curve in the direction sought with a large enough effect in the repeat runs; an effect the other way counts as inactive or inconclusive;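 further: HEK293T cells carrying ER-beta-UAS-bla reporter stimulated with estradiol; series mostly up to about 92 µM; nearly all actives have a fitted effect of over 55% in size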)
Procedure, shortened: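 Tox21 10K library tested in qHTS format on ER-beta-bla HEK293T cells stimulated with 1nM E2; 16 hr treatment at 37C. Same-well CellTiter-Glo luminescence served as the cell viability measure.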

[3] = qHTS assay to identify small molecule agonists of the estrogen receptor alpha (ER-alpha) signaling pathway in the presence of an antagonist - cell viability counter screen (AID 1259386; active means well fitted curve in the direction sought with a large enough effect in the repeat runs; an effect the other way counts as inactive or inconclusive;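 further: cells exposed to compounds for 22 h at 37 °C before the viability read; nearly all actives have a fitted effect of over 30% in size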; further: potency means the concentration at half of the fitted maximal effect)
Procedure, shortened: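 Fluorescent CellTiter-Fluor viability signal from VM7Luc4E2 cells, with the reagent added during the final hour of a 22hr compound exposure at 37C in the presence of 10.0nM ICI-182,780.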

[4] = target: Progesterone receptor (Homo sapiens) (UniProt P06401); assay: qHTS assay to identify small molecule agonists of the progesterone receptor (PR) signaling pathway (AID 1346784); further: nearly all actives have a fitted effect of over 30% in size
Sequence of Progesterone receptor (Homo sapiens) (P06401 whole entry, looked up): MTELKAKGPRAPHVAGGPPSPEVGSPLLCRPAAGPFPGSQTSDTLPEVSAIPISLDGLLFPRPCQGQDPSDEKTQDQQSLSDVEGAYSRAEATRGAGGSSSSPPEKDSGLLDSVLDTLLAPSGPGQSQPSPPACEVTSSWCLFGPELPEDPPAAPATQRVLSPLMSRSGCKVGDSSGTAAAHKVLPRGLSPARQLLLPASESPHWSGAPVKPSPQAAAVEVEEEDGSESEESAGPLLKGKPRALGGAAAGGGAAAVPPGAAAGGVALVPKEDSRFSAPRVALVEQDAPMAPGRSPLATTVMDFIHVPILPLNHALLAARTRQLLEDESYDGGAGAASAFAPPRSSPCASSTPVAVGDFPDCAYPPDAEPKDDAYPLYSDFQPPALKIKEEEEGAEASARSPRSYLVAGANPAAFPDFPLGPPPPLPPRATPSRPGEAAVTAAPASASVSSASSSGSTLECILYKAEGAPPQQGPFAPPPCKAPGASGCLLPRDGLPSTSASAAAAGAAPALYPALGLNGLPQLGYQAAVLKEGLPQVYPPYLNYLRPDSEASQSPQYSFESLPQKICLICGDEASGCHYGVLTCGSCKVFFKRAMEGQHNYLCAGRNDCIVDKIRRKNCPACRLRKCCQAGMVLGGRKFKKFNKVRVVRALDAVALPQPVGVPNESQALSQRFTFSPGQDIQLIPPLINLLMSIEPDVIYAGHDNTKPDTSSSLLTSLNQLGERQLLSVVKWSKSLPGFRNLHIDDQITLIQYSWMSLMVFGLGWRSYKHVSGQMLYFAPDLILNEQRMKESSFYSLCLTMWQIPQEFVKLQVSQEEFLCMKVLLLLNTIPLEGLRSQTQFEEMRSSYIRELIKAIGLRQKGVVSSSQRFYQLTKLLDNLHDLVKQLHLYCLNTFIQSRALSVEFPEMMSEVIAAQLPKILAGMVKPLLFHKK
Procedure, shortened: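 Fluorescence from LiveBLAzer B/G FRET substrate cleavage (2 hr, RT) reported PR activation in PR-UAS-bla HEK 293T cells treated 16 hr at 37C/5% CO2 with compounds; medium contained 2% charcoal-stripped FBS.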

[5] = qHTS assay to identify small molecule agonists of the estrogen receptor beta (ER-beta) signaling pathway - cell viability counter screen (AID 1259380; active means well fitted curve in the direction sought with a large enough effect in the repeat runs; an effect the other way counts as inactive or inconclusive; further: nearly all actives have a fitted effect of over 30% in size; further: potency means the concentration at half of the fitted maximal effect)
Procedure, shortened: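 Viability of ER-beta-UAS-bla HEK293T cells was determined by CellTiter-Glo luminescence following 16 hr treatment with test compounds at 37C.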

[6] = qHTS assay to identify small molecule agonists or antagonists of the thyroid stimulating hormone receptor (TSHR) signaling pathway - wild type cell line counter screen (AID 1259384)
Procedure, shortened: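 Counter screen in untransfected Hek293: compounds (15-point titration, triplicate) plus phosphodiesterase inhibitor Ro20-1724 added after 18 h plating; 30 min RT. Intracellular cAMP via competitive d2/cryptate immunoassay, 1 h incubation.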

[7] = target: Thyrotropin receptor (Homo sapiens) (UniProt P16473); assay: qHTS assay to identify small molecule antagonists of the thyroid stimulating hormone receptor (TSHR) signaling pathway (AID 1259385); further: nearly all actives have a fitted effect of over 20% in size
Sequence of Thyrotropin receptor (Homo sapiens) (P16473 whole entry, looked up): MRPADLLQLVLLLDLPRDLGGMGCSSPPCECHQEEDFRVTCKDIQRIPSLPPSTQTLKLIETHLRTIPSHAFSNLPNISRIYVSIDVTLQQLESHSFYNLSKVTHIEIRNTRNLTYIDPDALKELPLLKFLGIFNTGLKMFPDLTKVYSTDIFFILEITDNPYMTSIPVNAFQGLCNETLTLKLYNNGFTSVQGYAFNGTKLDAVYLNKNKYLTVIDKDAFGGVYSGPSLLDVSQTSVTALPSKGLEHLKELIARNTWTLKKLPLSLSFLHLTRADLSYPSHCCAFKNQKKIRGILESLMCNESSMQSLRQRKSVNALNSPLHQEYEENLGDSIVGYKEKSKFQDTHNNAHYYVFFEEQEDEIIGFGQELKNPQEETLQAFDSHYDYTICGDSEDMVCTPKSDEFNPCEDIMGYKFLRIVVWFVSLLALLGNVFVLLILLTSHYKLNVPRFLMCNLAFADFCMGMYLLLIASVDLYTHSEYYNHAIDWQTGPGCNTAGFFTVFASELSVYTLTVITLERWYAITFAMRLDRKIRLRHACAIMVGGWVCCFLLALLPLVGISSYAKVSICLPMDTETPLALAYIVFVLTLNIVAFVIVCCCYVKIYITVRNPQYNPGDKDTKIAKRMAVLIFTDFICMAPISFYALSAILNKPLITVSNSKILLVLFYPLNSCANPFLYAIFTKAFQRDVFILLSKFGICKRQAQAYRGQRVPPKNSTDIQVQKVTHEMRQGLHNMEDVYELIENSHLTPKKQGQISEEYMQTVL
Procedure, shortened: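 Antagonist mode: compound-treated TSHR-expressing HEK293 cells were stimulated with 1.5 ng/mL TSH (final) in presence of Ro20-1724 for 30 min at RT. HTRF cAMP detection after 1 h; each compound tested at 15 concentrations, triplicate.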

[8] = target: Androgen receptor (Homo sapiens) (UniProt P10275); assay: qHTS assay to identify small molecule agonists of the androgen receptor (AR) signaling pathway in the presence of an antagonist (AID 1259381); further: nearly all actives have a fitted effect of over 15% in size
Sequence of Androgen receptor (Homo sapiens) (P10275 whole entry, looked up): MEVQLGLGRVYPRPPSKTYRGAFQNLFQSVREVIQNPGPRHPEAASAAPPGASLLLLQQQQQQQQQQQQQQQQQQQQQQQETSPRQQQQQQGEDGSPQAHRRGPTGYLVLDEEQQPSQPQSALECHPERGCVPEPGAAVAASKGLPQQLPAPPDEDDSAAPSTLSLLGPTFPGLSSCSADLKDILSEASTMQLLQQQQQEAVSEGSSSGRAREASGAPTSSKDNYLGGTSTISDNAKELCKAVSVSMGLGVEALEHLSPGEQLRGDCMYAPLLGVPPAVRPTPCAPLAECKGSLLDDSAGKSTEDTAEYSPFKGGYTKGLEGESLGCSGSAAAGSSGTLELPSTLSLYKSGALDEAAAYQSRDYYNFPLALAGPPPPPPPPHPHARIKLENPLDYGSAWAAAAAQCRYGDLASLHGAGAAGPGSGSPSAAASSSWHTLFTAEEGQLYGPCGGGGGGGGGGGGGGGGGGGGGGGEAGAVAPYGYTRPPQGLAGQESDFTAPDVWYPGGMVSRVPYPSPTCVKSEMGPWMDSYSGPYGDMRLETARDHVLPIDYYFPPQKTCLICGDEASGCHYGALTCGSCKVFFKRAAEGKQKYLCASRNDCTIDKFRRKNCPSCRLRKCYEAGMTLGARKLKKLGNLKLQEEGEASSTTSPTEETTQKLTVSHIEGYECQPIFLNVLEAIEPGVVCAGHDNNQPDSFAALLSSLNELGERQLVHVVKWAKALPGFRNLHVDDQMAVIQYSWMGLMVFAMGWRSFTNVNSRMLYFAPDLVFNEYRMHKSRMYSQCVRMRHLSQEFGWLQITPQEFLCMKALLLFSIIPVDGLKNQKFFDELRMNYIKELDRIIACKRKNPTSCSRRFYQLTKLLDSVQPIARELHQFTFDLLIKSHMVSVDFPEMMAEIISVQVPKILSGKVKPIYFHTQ
Procedure, shortened: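 Here, 15-concentration compound series were pin-transferred onto MDA-kb2 MMTV-luciferase cells already dosed with nilutamide (3.0uM final). After 16hr at 37C, ONE-Glo was added and luminescence read 30min later at room temperature.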

[9] = target: Estrogen receptor (Homo sapiens) (UniProt P03372); assay: qHTS assay to identify small molecule agonists of the estrogen receptor alpha (ER-alpha) signaling pathway in the presence of an antagonist (AID 1259383); further: top concentration of the series differs between compounds; nearly all actives have a fitted effect of over 15% in size
Sequence of Estrogen receptor (Homo sapiens) (P03372 whole entry, looked up): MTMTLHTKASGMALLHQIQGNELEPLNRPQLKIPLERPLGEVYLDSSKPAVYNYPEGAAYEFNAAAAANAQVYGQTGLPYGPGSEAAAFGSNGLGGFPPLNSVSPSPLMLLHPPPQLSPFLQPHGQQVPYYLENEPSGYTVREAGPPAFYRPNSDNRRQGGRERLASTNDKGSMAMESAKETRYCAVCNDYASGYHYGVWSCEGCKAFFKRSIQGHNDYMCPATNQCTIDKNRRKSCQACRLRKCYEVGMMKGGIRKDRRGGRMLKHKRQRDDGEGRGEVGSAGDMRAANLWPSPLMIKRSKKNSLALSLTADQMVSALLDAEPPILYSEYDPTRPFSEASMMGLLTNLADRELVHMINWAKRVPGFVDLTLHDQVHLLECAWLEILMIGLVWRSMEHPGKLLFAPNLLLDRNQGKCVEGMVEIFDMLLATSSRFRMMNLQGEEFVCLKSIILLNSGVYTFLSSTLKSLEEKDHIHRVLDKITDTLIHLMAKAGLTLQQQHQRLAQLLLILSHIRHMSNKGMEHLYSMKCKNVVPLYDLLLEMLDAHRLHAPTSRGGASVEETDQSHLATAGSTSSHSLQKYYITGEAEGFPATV
Procedure, shortened: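 In VM7Luc4E2 cells, 4,000 per well, compounds at 15 concentrations were co-incubated 22hr at 37C with 10.0nM final ICI-182,780. Luminescence from the stably transfected 4×ERE-luciferase reporter was recorded 30min after ONE-Glo addition.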

Measured: Potency

CC(C)C[C@H](NC(=O)CNC(=O)[C@H](Cc1ccc(O)cc1)NC(=O)[C@H](CO)NC(=O)[C@H](Cc1c[nH]c2ccccc12)NC(=O)[C@H](Cc1cnc[nH]1)NC(=O)[C@@H]1CCC(=O)N1)C(=O)N[C@@H](CCCN=C(N)N)C(=O)N1CCC[C@H]1C(=O)NCC(N)=O (stereo in doubt)
inactive: [1] | [2] | [3] | [4]

O=C(NCCN1CCOCC1)c1ccc(Cl)cc1
inactive: [1] | [5] | [6] | [7] | [4]

COc1ccc2nc(SCc3ncc(C)c(OC)c3C)[nH]c2c1
not listed: [5] | [9]
inactive: all other assays above

O=P(O)(O)OP(=O)(O)O
inactive: [1] | [5] | [6] | [3] | [4]

CC(CN)CC(C)(C)CCN (centres undefined)
inactive: [1] | [5] | [6] | [7] | [4]

O=C(CS(=O)Cc1ccco1)NC/C=C\COc1cc(CN2CCCCC2)ccn1 (centres undefined)
not listed: [2] | [8]
inactive: all other assays above

CC(C)(C)c1n[nH]c(=S)n(N)c1=O
not listed: [2] | [8]
inactive: all other assays above

COc1cc2c(cc1OC)[C@@H]1CC(=O)[C@@H](CC(C)C)CN1CC2
not listed: [2] | [8] | [9]
inactive: all other assays above

O=C(c1ccc(O)cc1)c1ccc(O)c(O)c1O
inactive: [5] | [2] | [4]

OC[C@H](Cc1cccc(O)c1)[C@H](CO)Cc1cccc(O)c1
inactive: [1] | [3] | [4]

CC1(CO)CN(c2ccccc2)NC1=O (centres undefined)
inactive: [1] | [8] | [6] | [3] | [4]

Nc1ccc2cc(S(=O)(=O)O)cc(O)c2c1
inactive: [5] | [8] | [2] | [9] | [4]
active: [3] 48.3 µM

On1nnc2ccccc21
active: [5] 1.54 µM
not listed: [2] | [8]
inactive: all other assays above

O=C(OCC(O)CO)c1ccccc1Nc1ccnc2c(C(F)(F)F)cccc12 (centres undefined)
inactive: [1] | [8] | [2] | [6]

COc1ccc(Br)c(C)c1
not listed: [2] | [8] | [9]
inactive: all other assays above

C[C@H](CCC(=O)O)[C@H]1CC[C@H]2[C@@H]3C(=O)C[C@@H]4CC(=O)CC[C@]4(C)[C@H]3CC(=O)[C@]12C
not listed: [2] | [8] | [9]
inactive: all other assays above

COCCOC(=O)C1=C(C)NC(C)=C(C(=O)OC(C)C)C1c1cccc([N+](=O)[O-])c1 (centres undefined)
inactive: [1] | [5] | [6] | [7] | [3]

CC(=O)Nc1cccc(C)c1
not listed: [5] | [8]
inactive: all other assays above

CC1=C(C(=O)O)N2C(=O)[C@@H](NC(=O)[C@H](N)c3ccc(O)cc3)[C@H]2SC1
inactive: [1] | [2] | [6] | [7] | [4]

CCC(C)(CCC(C)C)C(=O)O (centres undefined)
inactive: [1] | [5] | [3] | [4]

COc1ccc2c(c1OC)C(=O)O[C@@H]2[C@H]1c2c(cc3c(c2OC)OCO3)CCN1C
inactive: [5] | [6] | [7] | [4]

O=C(O)Cc1cn(-c2ccccc2)nc1-c1ccc(Cl)cc1
not listed: [2] | [5] | [8]
inactive: all other assays above

CC(C)(C)c1cc(CCC(=O)NN)cc(C(C)(C)C)c1O
not listed: [5] | [8] | [9]
inactive: all other assays above

CCCC/C=C/C=C\C=O
not listed: [3] | [5]
inactive: all other assays above

C[C@@H]1O[C@@H](O[C@@H]2[C@@H](O)[C@H](OCCc3ccc(O)c(O)c3)O[C@H](CO[C@@H]3O[C@H](CO)[C@@H](O)[C@H](O)[C@H]3O)[C@H]2OC(=O)/C=C/c2ccc(O)c(O)c2)[C@H](O)[C@H](O)[C@H]1O
inactive: [5] | [7]

C=C(C)C(=O)OCc1ccccc1
inactive: [1] | [5] | [2] | [4]

CCCN1C[C@H](CSC)C[C@@H]2c3cccc4[nH]cc(c34)C[C@H]21
inactive: [1] | [2] | [6] | [7] | [4]

CCOc1cc([N+](=O)[O-])c(OCC)cc1N1CCOCC1
not listed: [1] | [3] | [8]
inactive: all other assays above

CCCCCCCCC(=O)Cl
inactive: [1] | [5] | [2] | [3] | [4]

CN(C)CCOCCO
not listed: [2] | [8]
inactive: all other assays above

CCOC(=O)c1ccc(OC(=O)CCCCCN=C(N)N)cc1
inactive: [1] | [9] | [6] | [7] | [4]

— PubChem BioAssay (Tox21)
